Tau fibril ThT: tau fibrillization inhibition (ThT binding); P10636; recombinant tau K18 P301L, heparin-induced fibrillization, ThT fluorescence; Potency, µM (doses to about 57.4 µM), most hits filed as inhibitors; 270,000 tested, 2.1% active; further: nearly all actives have a fitted effect of over 55% in size
Target sequence (P10636 561-689 P618L limits assumed): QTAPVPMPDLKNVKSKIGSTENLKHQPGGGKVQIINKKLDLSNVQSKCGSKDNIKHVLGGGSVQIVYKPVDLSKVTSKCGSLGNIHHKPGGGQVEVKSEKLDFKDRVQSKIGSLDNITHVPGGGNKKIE
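ThT emission at 510 nm, taken 1 hr after adding 30 uM dye, quantifies aggregates formed when 20 uM heparin acts on human tau K18 P301L for 6 hr at 37 C.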
RGS12 GoLoco inh: blocks human Gai1 binding to RGS12 GoLoco peptide, red readout | P63096 | Gai1:RGS12 GoLoco peptide FP, rhodamine, 10 min | Potency, µM (titrated, usually from 61.6 µM), hits mostly inhibitors | 230,000 tested, 0.44% active; active means well fitted inhibition curve with a large enough effect, not every such curve was filed as active; inactive means no such curve, though single readings can be large or run the other way; further: nearly all actives have a fitted effect of over 30% in size
Target sequence (P63096 whole entry, looked up): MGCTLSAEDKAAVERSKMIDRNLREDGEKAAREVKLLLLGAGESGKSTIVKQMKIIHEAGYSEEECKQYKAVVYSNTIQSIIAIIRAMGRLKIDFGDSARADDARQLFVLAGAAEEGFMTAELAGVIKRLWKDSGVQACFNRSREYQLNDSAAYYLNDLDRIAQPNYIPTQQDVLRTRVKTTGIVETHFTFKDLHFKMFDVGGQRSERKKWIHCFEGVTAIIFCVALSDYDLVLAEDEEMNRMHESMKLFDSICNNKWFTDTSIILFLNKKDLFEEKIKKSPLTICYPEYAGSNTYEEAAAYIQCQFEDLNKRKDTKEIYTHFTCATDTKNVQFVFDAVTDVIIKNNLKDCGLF
Tau FP inhib: tau fibrillization inhibition (FP); K18 P301L tau heparin fibrillization, Alexa594 FP, 6 h; Potency, µM (titrated, usually from 57.7 µM), usual class: inhibitors; 280,000 tested, 0.39% active; AID 1468; further: nearly all actives have a fitted effect of over 55% in size
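FP of Alexa 594-tau after heparin (20 uM) induction. Substrate: human K18 P301L, 15 uM unlabeled, 0.24 uM labeled. Buffer 100 mM sodium acetate pH 7. 6 hr, 37 C.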
Tau fluor counter: counter-screen for tau fibril formation inhibitors; tau K18 P301L Alexa594 fluorescence, heparin fibrillization; Potency, µM (doses to about 57.7 µM); 280,000 tested, 0.93% active; AID 1463; further: nearly all actives have a fitted effect of over 55% in size
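Human tau K18 P301L (15 uM unlabeled, 0.24 uM Alexa 594-labeled) in 100 mM sodium acetate pH 7 with 20 uM heparin, 6 hr at 37 C. ThT 30 uM added, 1 hr ambient; Alexa 594 FP and total fluorescence read at 555/632 nm.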
KDM4E inh: inhibitors of human JMJD2E histone demethylase; JMJD2E catalytic domain, FDH-coupled NADH fluorescence (FDH is formaldehyde dehydrogenase); Potency, µM (doses to about 57.1 µM), usual class: inhibitors; 230,000 tested, 1.6% active; AID 2147; active means well fitted inhibition curve with a large enough effect, not every such curve was filed as active; inconclusive means small, poorly fitted or top-dose-only effect, or another doubt; inactive means no such curve, though single readings can be large or run the other way; further: nearly all actives have a fitted effect of over 50% in size
Hits are given with their value; – = inactive; ? = inconclusive; · = not tested or not shown; ! = repeats disagree; [ ] = remark or other dose. An excerpt weighted towards active compounds, which were near 3.4% of everything screened. Unless noted, the call rests on the fitted dose curve; in most records, active means well fitted curve in the direction sought with a large enough effect; inconclusive means small, poorly fitted or top-dose-only effect, or another doubt; inactive means no such curve, though single readings can be large; an effect the other way counts as inactive or inconclusive.

SMILES	Tau fibril ThT	RGS12 GoLoco inh	Tau FP inhib	Tau fluor counter	KDM4E inh
C=C1C(=O)O[C@@H]2C[C@@H](C)[C@@H]3C=CC(=O)[C@@]3(C)[C@@H](O)[C@H]12	3.5µM	–	4µM	8.9µM![quencher]	–
S=c1[nH]c2cc(Br)cnc2[nH]1	32µM	–	?	–	?
O=C1N[C@@]2(CN3CCC2CC3)C(=O)N1CN(Cc1ccccc1)c1ccccc1	·	–[14.2 µM]	·	·	·
S=C(S)N1CCCC1	32µM	–	?	–	?
CC1=C[C@@H]2c3cccc4[nH]cc(c34)C[C@H]2N(C)C1	16µM	–	–	?	·
CN(N=O)c1ccc(O)c(O)c1	–	4.5µM	–	–	10µM
CCOc1ccc(-c2nc(CSCC(=O)NCCc3ccc(OCC)c(OCC)c3)c(C)o2)cc1	?	·	–	–	·
Cc1ccc2cc3c(ccc4ccccc43)c3c2c1CC3	16µM	–	?	–	·
CC(C)CNCCc1ccccn1	·	–[14.2 µM]	·	·	·
O=C(N/N=C/c1c(O)n(Cc2ccc(F)cc2)c(=O)[nH]c1=O)c1ccccc1O	?	·	–	–	25µM
NC1=NC([S][Hg][c]2ccc(N)cc2)c2ncn([C@@H]3O[C@H](CO)[C@@H](O)[C@@H]3O)c2N1 (some centres undefined)	·	0.5µM	·	·	·
CN1CCc2nc(SCc3ccccc3Br)c(C#N)cc2C1	?	–	–	?	?
Cc1cccc(N(C)S(=O)(=O)c2cc(-c3cnc(C4CC4)o3)ccc2C)c1	?	·	–	–	·
CCCCCCCCCCCCCCCC[n+]1ccccc1	–	–	?	–	–
COc1cc2c(cc1OC)-c1c(OC)c(OC)cc3c1C(C2)N(C)CC3 (centres undefined)	?	–	–	–	?
O=C1NC(=S)N(Cc2ccco2)C(=O)/C1=C\c1cccs1	13µM	–	?	?	14µM
Cc1cc(Br)ccc1N1C(=O)CC(=O)NC1=O	13µM	–	?	–	–
Oc1ccc(Cl)cc1Cl	·	–	·	·	·
CCN(CC)c1ccc(CC2C(=O)N(C)C(=O)N(C)C2=O)cc1	?	–	?	25µM[fluorescent]	–
C[C@@H]1C[C@H]2OC(=O)C3(CO3)[C@H]2[C@H](O)[C@]2(C)C(=O)C3OC3[C@@H]12 (some centres undefined)	?	–	?	–	–
COC(=O)C1C(O)C(C)C(O)C(C)/C=C\C=C(/C)C(=O)Nc2c(C)c(OC(C)=O)c3c(c2O)C(=O)C(C)=C2OCOC(=C23)/C(C)=C/C(C)(O)C(O)C(C)C1O (centres undefined)	32µM	–	?	?	?
COc1ccc2nc(N3CCN(C(=O)CS(=O)(=O)c4ccc(C)cc4)CC3)sc2c1	?	·	–	–	·
CCN(C(=O)CN1CC=C(c2ccccc2)CC1)c1c(N)n(Cc2ccccc2)c(=O)[nH]c1=O	–	–	–	–	–
NNC(N)=S	·	–	·	·	·
O=C(O)c1ccccc1-c1c2cc(Br)c(=O)cc-2oc2[c]([Hg])c(O)c(Br)cc12	?	1.1µM	?	?	5µM
SMILES	Tau fibril ThT	RGS12 GoLoco inh	Tau FP inhib	Tau fluor counter	KDM4E inh
C[C@H]1C2C=C[C@H]1[C@@H](C(=O)O)[C@@H]2c1c2ccc(=O)c(O)c-2oc2c(O)c(O)ccc12	·	–[14.2 µM]	·	·	·
CCCCCCC[n+]1ccc(-c2cc[n+](CCCCCCC)cc2)cc1	–	7.9µM!	?	–	–
CCC(=O)OC1CCC2C3CCC4=CC(=O)CC[C@@]4(C)C3CC[C@]12C (some centres undefined)	?	14µM	–	–	–
ClC(Cl)=C(Cl)Cl	·	–	·	·	·
Brc1ccc2[nH]cc(/C=N/N3CCCCC3)c2c1	?	–	–	11µM[quencher]	–
COc1cc2c(cc1OC)-c1c(O)c(OC)cc3c1[C@H](C2)N(C)CC3	5µM	11µM	11µM	?	?
Cc1ccc2ccccc2c1NC(=O)CNC1CCCCC1	–	–	–	–	–
CC(=O)OC1CC2C(C)(C)C(O)C=C[C@@]2(C)C2CC[C@]3(C)C(=CC(=O)OC3c3ccoc3)[C@]12C (some centres undefined)	35µM	–	?	–	–
O=C(N/N=C/c1c(O)n(Cc2ccccc2)c(=O)[nH]c1=O)c1ccccc1O	–	–	?	–	–
c1ccc2c(c1)CCNC2	·	–	·	·	·
CN(C)CS/C(N)=N/[C@H](O)C(Cl)(Cl)Cl	·	–[14.2 µM]	·	·	·
C=CCN1C(=O)/C(=C/c2cccs2)C(=O)NC1=S	?	–	–	?	–
NC(Cc1cc(O)c(O)cc1O)C(=O)O (centres undefined)	14µM	14µM	?	?	13µM
C=CCSc1nc2c(c(-c3ccsc3)c1C#N)CN(C)CC2	14µM	–	?	20µM[quencher]	?
CC(C)CN(C(=O)CN1CC=C(c2ccccc2)CC1)c1c(N)n(CC(C)C)c(=O)[nH]c1=O	–	–	–	–	28µM
C(=NCCN1CCOCC1)=NC1CCCCC1	·	–[14.2 µM]	·	·	·
c1cc2cc(c1)C[n+]1ccc(c3ccccc31)NCc1ccc(cc1)CNc1cc[n+](c3ccccc13)C2	?	–	?	–	18µM
C=CCOC(C)=O	·	–	·	·	·
N#C/C(=C\c1ccc(O)c(O)c1)C(N)=S	2.2µM	–	?	?	?
C(=N\NC1=NCCCCC1)/c1c[nH]c2ccccc12	·	–	–	–	–
COc1ccc(Cn2c(O)c(/C=N/NC(=O)c3ccncc3)c(=O)[nH]c2=O)cc1	?	–	–	–	7.9µM
CCN(CC)C(=O)N[C@@H]1C[C@H]2c3cccc4[nH]cc(c34)C[C@@H]2N(C)C1	·	–	·	·	–
CCOc1ccc(-n2c(O)c(N=Nc3c(C)n(C)n(-c4ccccc4)c3=O)c(=O)[nH]c2=O)cc1	?	–	–	–	7.9µM
COc1ccc(Cn2c(O)c(/C=N/NC(=O)c3ccccc3)c(=O)[nH]c2=O)cc1	–	–	–	–	–
COc1ccc(Cn2c(O)c(/C=N/NC(=O)c3ccccc3O)c(=O)[nH]c2=O)cc1	22µM	–	–	?	–
SMILES	Tau fibril ThT	RGS12 GoLoco inh	Tau FP inhib	Tau fluor counter	KDM4E inh
CC(=O)OC1CC(OC(C)=O)[C@]2(C)C(CC(OC(C)=O)[C@]3(C)C2CC[C@@]2(C)C(c4ccoc4)C(=O)C4O[C@]432)C1(C)C (some centres undefined)	–	–	–	–	–
N#CC(Cl)(Cl)Cl	·	–	·	·	·
CN1Cc2ccccc2[C@@H]2c3cccc4[nH]cc(c34)C[C@H]21	11µM	–	?	?	10µM
Cc1cc(C)c(Cn2c3ccccc3c3cnn(CC(=O)NCc4ccc(Cl)cc4)c(=O)c32)c(C)c1	–	·	?	–	·
Cc1ccccc1-n1c(O)c(C(c2ccncc2)c2c(O)n(-c3ccccc3C)c(=O)[nH]c2=O)c(=O)[nH]c1=O	·	–	?	–	18µM
Cc1o[nH]c(=O)c1CC(N)C(=O)O (centres undefined)	–	–	–	–	–
C=CCOc1ccc(CC2C(=O)N(C)C(=O)N(C)C2=O)cc1	?	–	–	–	–
C/C(O)=C1\C(=O)[C@@H]2[C@H]3c4c[nH]c5cccc(c45)C[C@H]3C(C)(C)N2C1=O	?	–	–	–	·

Compound activity as filed in PubChem.
